A short description of test [1]: qHTS Assay for Identification of Small Molecule Agonists for Hypoxia Response Element Signaling Pathway (AID 914; active means well fitted activation curve with a large enough effect in the signal ratio, with a control signal flat, not every such curve was filed as active; the % refers to the signal ratio; further: % of control where 0% means no effect). The following applies: ME-180 (cervical carcinoma) HRE-bla reporter, beta-lactamase ratio, CoCl2, 17 h; activation: stronger effect = higher value. Summed up: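 Cells were plated overnight, pin-dosed with compound in a titration series, co-stimulated with EC50 CoCl2 and incubated 17 hours at 37 degrees Celsius. CCF4 substrate was then loaded, and AC50 values came from the 460nm/530nm ratio.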
(Quantitative high-throughput screening tests each substance at several concentrations.)

Test [2] in a line: Cell Viability - Jurkat (AID 426;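 active means dose-dependent loss of cell ATP signal giving a full or clear fitted curve, ranked by lower potency value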;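 further: potency means the concentration at half of the fitted maximal effect; cells exposed to compound for 40 hours at 37 °C before ATP read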). Conditions: qHTS. The method, boiled down: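 Jurkat (Clone E6-1) cells, 5000/well in complete medium, exposed to compounds for 40 hr at 37C; intracellular ATP measured by CellTiter-Glo luminescence after 20 min at room temperature. AC50 from Hill fits.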
A short description of test [3]: Cell Viability - H-4-II-E (AID 543). Further: nearly all actives have a fitted effect of over 35% in size. Further: potency means the concentration at half of the fitted maximal effect. The method, boiled down:
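Rat hepatoma H-4-II-E cells, 1500 per well, treated 40 h at 37 °C in complete medium. Cellular ATP read by CellTiter-Glo luminescence; AC50 from Hill fits of concentration-response.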

A short description of test [4]: Cell Viability - SH-SY5Y (AID 544). Further: potency means the concentration at half of the fitted maximal effect; nearly all actives have a fitted effect of over 55% in size. The following applies: SH-SY5Y neuroblastoma cell viability; viability change, negative = cytotoxic: at 92.2 µM (top of the series). Summed up: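 SH-SY5Y human neuroblastoma cells (1500/well) incubated 5 h, then compound-treated 40 h at 37 °C in complete medium. Viability read as intracellular ATP by CellTiter-Glo luminescence after 20 min; AC50 from Hill-equation fits of qHTS concentration-response.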

A short description of test [5]: Cell Viability - Renal Proximal Tubule (AID 545).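 Further: 0% = DMSO only and -100% = 100 µM tamoxifen; nearly all actives have a fitted effect of over 40% in size.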 Conditions: renal proximal tubule cells viability; at 91.7 µM (top of the series), primary cells of rat origin unless noted. The method, boiled down: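 Rat kidney proximal tubule cells, freshly isolated; 1000 cells/well, 5 hr settle, compound 40 hr 37 °C. CellTiter-Glo 20 min RT, luminescence read. AC50 by standard Hill fit.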

Test [6] can be described thus: Cellular Toxicity (caspase-3) HUV-EC-C (AID 656).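 Further: cells exposed to compound for 16 h; 0% = DMSO basal and 100% = 100 µM tamoxifen.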 The method, boiled down:
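Luminescent caspase-3/7 activation (aminoluciferin substrate cleavage) in HUV-EC-C cells after 16 hr compound exposure, 37°C. Signal normalized to DMSO basal and 100 uM tamoxifen as 100%; AC50 from concentration-response fitted with the Hill equation.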

A short description of test [7]: Cellular Toxicity (caspase-3) NIH 3T3 (AID 666).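 Further: caspase signal read after 16 h compound exposure; 0% = DMSO basal and 100% = 100 µM tamoxifen stimulation.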 Summed up: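 Mouse NIH 3T3 fibroblasts (1000/well) treated 16 h at 37 C; caspase-3/7 activity measured by Caspase-Glo 3/7 luminescence after 20 min. Normalized to DMSO and 100 uM tamoxifen; AC50 from Hill fits.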
The nature of test [8]: Cell Viability - LYMP2-001 (AID 921).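 Further: cells exposed to compound for 24 h at 37 °C; nearly all actives have a fitted effect of over 70% in size.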 Further: potency means the concentration at half of the fitted maximal effect. The method, boiled down:
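CellTiter-Glo luminescence (intracellular ATP) after 24 hr compound exposure at 37 C, 2500 lymphoblastoid cells/well in complete medium. AC50 fitted with standard Hill equation; tetraoctylammonium bromide positive control.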

A short description of test [9]: MultiTox-Fluor Cytotoxicity Assay - LYMP1-001 - Dead Cells (AID 946).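 Further: potency means the concentration at half of the fitted maximal effect; cells exposed to compound for 16 h.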 The method, boiled down:
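AC50 from Hill fit of concentration-response; data normalized to DMSO (basal) and 15 uM tetraoctylammonium bromide (100%). LYMP1-001 lymphoblastoid cells, 2500/well, 16 hr compound at 37 C; dead-cell protease fluorescence, Ex/Em 485/520.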

The nature of test [10]: Cell Viability - LYMP1-002 - Assay at 16 hr (AID 948). Further: potency means the concentration at half of the fitted maximal effect.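 On activity change, negative = cytotoxicity: 0% = DMSO alone and full effect = 92 µM tetraoctylammonium bromide.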 The method, boiled down: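 LYMP1-002 human lymphoblastoid cells, 2500/well; 5 hr 37 C; cpd 16 hr 37 C; CellTiter-Glo 30 min RT; luminescence (ATP). Concentration-response, Hill-fit AC50. Pos ctrl tetraoctylammonium bromide.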
The nature of test [11]: MultiTox-Fluor Cytotoxicity Assay - LYMP1-002 - Dead Cells (AID 960). Further: potency means the concentration at half of the fitted maximal effect; nearly all actives have a fitted effect of over 60% in size. The method, boiled down:
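Human lymphoblastoid LYMP1-002 cells, 2500/well, treated 16 h at 37 C; dead-cell protease cleavage of bis-AAF-R110 read by fluorescence (485/520); normalized to DMSO and 15 uM tetraoctylammonium bromide; AC50 from Hill fit.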

Test [12] in a line: MultiTox-Fluor Cytotoxicity Assay - LYMP1-003 - Dead Cells (AID 961).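 Further: potency means the concentration at half of the fitted maximal effect; cells exposed to compound for 16 h at 37 °C; nearly all actives have a fitted effect of over 70% in size.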 The method, boiled down: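 Human lymphoblastoid LYMP1-003 cells (2500/well) were treated with compounds for 16 hr at 37 C in complete medium. Dead-cell protease release was read by bis-AAF-R110 fluorescence (Ex/Em 485/520). AC50 came from Hill fits, normalized to DMSO and 15 uM tetraoctylammonium bromide.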

Test [13] can be described thus: MultiTox-Fluor Cytotoxicity Assay - LYMP1-003 - Live Cells (AID 962).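 Further: cells exposed to compound for 16 hours at 37 °C.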 Further: potency means the concentration at half of the fitted maximal effect. Summed up: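 LYMP1-003 lymphoblastoid cells, 2500/well in complete medium, treated 16 h at 37 C; live-cell protease cleavage of GF-AFC read by fluorescence (Ex/Em 405/510) after 60 min reagent; AC50 from Hill fits of concentration-response.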
Test [14] in a line: Cell Viability - LYMP1-003 - Assay at 24 hr (AID 963). Further: potency means the concentration at half of the fitted maximal effect.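 On viability change, negative = cytotoxic: plate controls were DMSO only for no effect and tetraoctylammonium bromide positive control for full effect.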 Summed up:
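Human lymphoblastoid LYMP1-003 cells, 2500/well, treated 24 h at 37 C in complete medium. Viability read as intracellular ATP by CellTiter-Glo luminescence after 30 min at room temperature; AC50 from Hill-equation fits of qHTS concentration-response.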

Test [15] can be described thus: Cell Viability - LYMP1-003 - Assay at 40 hr (AID 964). Further: nearly all actives have a fitted effect of over 60% in size. Further: potency means the concentration at half of the fitted maximal effect. Summed up:
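LYMP1-003 human lymphoblastoid cells, 2500/well, preincubated 5 h at 37 C, then treated with compound for 40 h at 37 C. Intracellular ATP read by CellTiter-Glo luminescence after 30 min at room temperature; AC50 from Hill-equation fits.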

The target of test [16] is Voltage-gated inwardly rectifying potassium channel KCNH2 (Homo sapiens) (UniProt Q12809). Put plainly: qHTS Assay for Small Molecule Inhibitors of the Human hERG Channel Activity (AID 588834).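 Further: potency means the concentration at half of the fitted maximal effect; lower thallium flux fluorescence means stronger hERG block; nearly all actives have a fitted effect of over 50% in size.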 Summed up: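 Concentration-response qHTS measuring drop in thallium-sensitive dye signal. U2OS cells carrying BacMam hERG; compound exposure ~10 min, then stimulation buffer and 2 min read at 1 sec intervals.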
Sequence of Voltage-gated inwardly rectifying potassium channel KCNH2 (Homo sapiens) (Q12809 whole entry, looked up): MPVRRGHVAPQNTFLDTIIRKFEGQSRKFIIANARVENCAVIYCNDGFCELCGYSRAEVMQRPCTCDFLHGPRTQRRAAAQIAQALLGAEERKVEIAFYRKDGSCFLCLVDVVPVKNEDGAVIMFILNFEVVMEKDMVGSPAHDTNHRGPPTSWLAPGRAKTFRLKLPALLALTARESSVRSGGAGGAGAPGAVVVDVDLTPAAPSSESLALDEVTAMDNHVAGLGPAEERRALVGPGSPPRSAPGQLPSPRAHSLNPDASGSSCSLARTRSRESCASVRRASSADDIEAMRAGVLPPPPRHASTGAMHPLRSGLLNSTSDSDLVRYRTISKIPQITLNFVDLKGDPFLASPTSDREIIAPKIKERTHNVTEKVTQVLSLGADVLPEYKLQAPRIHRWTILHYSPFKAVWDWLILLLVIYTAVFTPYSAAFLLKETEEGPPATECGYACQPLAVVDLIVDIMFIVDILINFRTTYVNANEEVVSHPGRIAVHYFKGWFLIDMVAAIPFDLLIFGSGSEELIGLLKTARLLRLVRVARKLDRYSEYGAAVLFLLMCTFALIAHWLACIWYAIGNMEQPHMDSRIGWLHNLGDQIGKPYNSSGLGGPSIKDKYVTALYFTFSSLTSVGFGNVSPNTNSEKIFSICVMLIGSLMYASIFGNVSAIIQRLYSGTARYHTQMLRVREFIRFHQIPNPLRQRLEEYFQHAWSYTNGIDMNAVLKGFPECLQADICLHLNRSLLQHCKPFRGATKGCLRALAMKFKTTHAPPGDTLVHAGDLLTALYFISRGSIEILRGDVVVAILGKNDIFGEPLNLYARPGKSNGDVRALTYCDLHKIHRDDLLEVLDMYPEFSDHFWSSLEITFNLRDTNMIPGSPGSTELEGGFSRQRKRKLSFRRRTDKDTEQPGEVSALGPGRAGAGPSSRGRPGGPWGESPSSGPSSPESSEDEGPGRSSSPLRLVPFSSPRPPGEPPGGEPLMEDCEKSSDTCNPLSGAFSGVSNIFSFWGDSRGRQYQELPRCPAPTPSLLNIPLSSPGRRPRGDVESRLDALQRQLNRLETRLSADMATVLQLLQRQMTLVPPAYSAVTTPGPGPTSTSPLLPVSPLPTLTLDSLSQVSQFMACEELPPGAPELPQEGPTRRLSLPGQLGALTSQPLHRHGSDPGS

Test [17] is described as follows: qHTS assay for small molecule disruptors of the mitochondrial membrane potential - 1 hr assay (AID 651754; calls by dose curve; further: nearly all actives have a fitted effect of over 35% in size; further: potency means the concentration at half of the fitted maximal effect). The method, boiled down:
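HepG2 cells, attached overnight, were exposed to compound for 1 hr at 37C, then stained 30 min with a potentiometric dye. Ratio of red aggregate (590nm) to green monomer (535nm) fluorescence reports membrane potential; collapse shifts signal toward green.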

Test [18] is described as follows: qHTS assay for small molecule disruptors of the mitochondrial membrane potential - 5 hr assay (AID 651755; calls by dose curve; further: nearly all actives have a fitted effect of over 40% in size; further: potency means the concentration at half of the fitted maximal effect). The method, boiled down:
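HepG2 cells (2,000/well), attached overnight, exposed to compound 5 hr at 37C, then Mito-MPS dye 30 min. Fluorescence read for monomers (490/535 nm) and aggregates (540/590 nm).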

Test [19] in a line: qHTS assay for small molecule antagonists of the retinoid-related orphan receptor gamma (ROR-gamma) signaling pathway - cell viability counter screen (AID 720652; active means well fitted curve in the direction sought with a large enough effect in the repeat runs; an effect the other way counts as inactive or inconclusive;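 further: potency means the concentration at half of the fitted maximal effect; compound exposure lasted 16 hr before ATP read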). The method, boiled down: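 CHO cells carrying TET-inducible ROR and RORE-luciferase reporter, plated 5 hr, then dosed with compound plus doxycycline. After 16 hr at 37 C, viability read as intracellular ATP by CellTiter-Glo luminescence.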

Test [20] addresses Glucocorticoid receptor (Homo sapiens) (UniProt P04150). Put plainly: qHTS assay for small molecule agonists of glucocorticoid receptor signaling (AID 588532; active means well fitted curve in the direction sought with a large enough effect in the signal ratio, with a control signal flat; the % refers to the signal ratio;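 further: 100% = dexamethasone at 0.1 µM and 0% = DMSO only wells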). The following applies: HeLa MMTV-bla, beta-lactamase ratio, agonist, 18 h; stronger effect = higher value; percent of dexamethasone control, DMSO zero. Summed up:
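MMTV-bla HeLa beta-lactamase reporter cells in 1% charcoal/dextran FBS medium, compounds up to 92 uM for 18 h at 37 C, CCF4 readout; normalized to 0.1 uM dexamethasone (100%), EC50 and efficacy from Hill fits.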

This is an account of results in PubChem BioAssay (NCATS).

Where “and” joins values, the source holds several entries; their conditions need not be identical. Equal entries are not always repeated. Values without a mark were called inactive. Records with an inconclusive call do not appear. Calls of active or inactive are those of the source. Unless noted, the call rests on the fitted dose curve; in most records, active means well fitted curve in the direction sought with a large enough effect; inconclusive means small, poorly fitted or top-dose-only effect, or another doubt; inactive means no such curve, though single readings can be large; an effect the other way counts as inactive or inconclusive. Bounds are passed on as bounds.

Sequence of Glucocorticoid receptor (Homo sapiens) (P04150 whole entry, looked up): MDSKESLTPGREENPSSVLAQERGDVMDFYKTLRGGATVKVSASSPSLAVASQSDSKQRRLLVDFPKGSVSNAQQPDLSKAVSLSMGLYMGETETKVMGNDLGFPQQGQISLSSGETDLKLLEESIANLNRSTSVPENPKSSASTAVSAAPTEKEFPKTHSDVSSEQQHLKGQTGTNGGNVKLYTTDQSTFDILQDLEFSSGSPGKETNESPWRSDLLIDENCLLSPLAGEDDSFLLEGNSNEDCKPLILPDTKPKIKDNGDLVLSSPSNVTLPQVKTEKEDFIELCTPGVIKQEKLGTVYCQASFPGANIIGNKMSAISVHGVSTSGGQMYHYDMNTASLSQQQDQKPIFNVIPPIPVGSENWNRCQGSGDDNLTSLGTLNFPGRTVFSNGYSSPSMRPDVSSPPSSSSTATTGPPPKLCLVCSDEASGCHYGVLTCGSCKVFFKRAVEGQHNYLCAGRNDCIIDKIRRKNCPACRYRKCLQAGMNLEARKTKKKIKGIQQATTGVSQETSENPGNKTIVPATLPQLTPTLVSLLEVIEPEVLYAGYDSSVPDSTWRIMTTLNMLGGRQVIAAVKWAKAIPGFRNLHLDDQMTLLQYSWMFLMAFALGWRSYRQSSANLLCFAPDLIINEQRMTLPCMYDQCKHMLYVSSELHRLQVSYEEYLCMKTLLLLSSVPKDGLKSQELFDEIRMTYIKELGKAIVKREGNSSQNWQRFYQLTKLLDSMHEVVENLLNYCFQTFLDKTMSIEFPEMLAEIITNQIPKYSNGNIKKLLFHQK

Consider `COc1ccc(NC(=O)N2CCC3(CC2)CCN(C(=O)Oc2ccccc2)CC3)cc1`, for which, in test [1], the activation was -18.1%.
Still for that read-out and setting: then `CCC[C@@](C)(COC(N)=O)COC(=O)NC(C)C`, with -3.35%.
Regarding `CCCCCCCCCc1ccc(O)cc1`, the Potency is over 92 µM in test [2]; 12.6 µM (active) in test [4]; 39.8 µM (active) in [9]; 25.1 µM (active) in test [11]; 39.8 µM (active) in test [12]; 31.6 µM (active) in test [16]. Also, the Potency in test [17] was 10.6 µM (active); in test [18] it was 16.8 µM (active); in test [19], 66.8 µM (active). Besides, the Potency entry in test [3], in test [8], in [10], in test [13], in test [14] and in [15] was “inactive” each time. Moreover, in test [5], the activity change, negative = cytotoxicity is -80.8% (active). Moreover, the compound was classed as inactive in [6] and in test [7].
Take `O=C1C(Cl)=C(Cl)C(=O)C(Cl)=C1Cl`: the Potency in test [2] was 9.41 µM (active); in test [3], 50.1 µM (active); in test [4] it was 25.1 µM (active); in [8], 12.6 µM (active); in test [9] it was 12.6 µM (active); in [10], 31.6 µM (active). In addition, the Potency in test [11] was 15.8 µM (active); in [12], 25.1 µM (active); in test [13], 50.1 µM (active); in test [14], 31.6 µM (active); in [15], 31.6 µM (active); in test [16], 44.7 µM (active). In [19], the Potency was 23.7 µM (active). Besides, in [5], the activity change, negative = cytotoxicity was -104% (active). For the same compound, the compound was classed as inactive in test [6] and in test [7]. Also, the Potency result in [17] and in test [18] was “inactive” throughout.
As for `CNC(=O)Oc1ccccc1OC(C)C`, the activation in test [20] is -7.67%.
The same measure, in the same setting: then `CC(C)(C)C(=O)C(Oc1ccc(Cl)cc1)n1cncn1` (stereo unspecified), with -3.08% and -1.34%; and `CCS(=O)CCSP(=O)(OC)OC` (stereo unspecified), with 2.31%.
